This is part of a sample that, as a whole, favours compounds with a hit. Of some 79,000 tested, about 15% had one in any assay. A number with no mark means an inactive call. The source made the active and inactive calls. Rule as the data show it: active = growth inhibition above about 70%; inactive = the rest.

Assay [1] can be described thus: NCI Yeast Anticancer Drug Screen. Data for the rad50 strain (AID 155).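 Also: 0% = growth of vehicle-only cultures of the same strain.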 The note with it: S. cerevisiae rad50 strain growth inhibition; at 50.0 µM; stronger effect = higher value. The procedure, abridged: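 Readout: growth inhibition relative to vehicle-treated cultures. Compound exposure was carried out in a genetically defined yeast strain deficient in DNA damage repair.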

A short description of assay [2]: NCI Yeast Anticancer Drug Screen. Data for the mec2-1 strain (AID 157). Particulars: S. cerevisiae mec2-1 strain, at 50.0 µM, stronger effect = higher value. The method in brief: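 Strain: mec2-1 (DNA repair/cell cycle alteration). Compound exposure, then growth measured; inhibition expressed relative to vehicle.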
The nature of assay [3]: NCI Yeast Anticancer Drug Screen. Data for the sgs1 mgt1 strain (AID 161).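 Also: 0% = growth of cultures given vehicle only.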 Particulars: S. cerevisiae sgs1 mgt1 strain, at 50.0 µM, stronger effect = higher value. The procedure, abridged:
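Read-out: growth inhibition vs vehicle controls. Cells: mutant yeast strain deficient in DNA damage repair.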

Assay [4] can be described thus: NCI Yeast Anticancer Drug Screen. Data for the cln2 rad14 strain (AID 165).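 Also: 0% = growth equal to vehicle treated cultures.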 The note with it: S. cerevisiae cln2 rad14 strain, at 50.0 µM, stronger effect = higher value. The procedure, abridged: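 Compounds are applied to the cln2 rad14 yeast strain, and growth is then compared with that of vehicle-treated cultures to give inhibition.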
The nature of assay [5]: NCI Yeast Anticancer Drug Screen. Data for the bub3 strain (AID 167). Particulars: S. cerevisiae bub3 mutant strain, at 50.0 µM, stronger effect = higher value. The method in brief: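 Readout: yeast growth inhibition, expressed relative to vehicle-only wells. The test organism is a mutant strain from a panel with lesions in DNA repair or checkpoint genes.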
The nature of assay [6]: NCI Yeast Anticancer Drug Screen. Data for the mlh1 rad18 strain (AID 175). Particulars: S. cerevisiae mlh1 rad18 strain growth inhibition; at 50.0 µM; stronger effect = higher value. The procedure, abridged: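 Read-out is yeast growth inhibition, calculated against vehicle-only controls. The compound was applied to a strain engineered with DNA damage repair alterations.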

Consider `NCCN.O=C([O-])[O-].O=C([O-])[O-].[Co+3].[K+]`, for which the growth inhibition was 1.5% in assay [1]; 4.6% in assay [2]; 5.2% in assay [3]; 13.2% in assay [4]; -8.9% in assay [5]; -5.55% in assay [6].

Regarding `Clc1cc[c]([Sb]2([c]3ccc(Cl)cc3)([c]3ccc(Cl)cc3)[O]C(C(Cl)(Cl)Cl)[O]2)cc1` (configuration not stated), the growth inhibition in assay [1] was 98.3% (active); in assay [2] it was 98.5% (active); in assay [3] it was 98.2% (active); in assay [4], 98.2% (active); in assay [5], 97% (active); in assay [6], 97.8% (active).

`C/C=C\CC1(C/C=C/C)C(=O)NC(=O)NC1=O`: the growth inhibition in assay [1] was 2.25%; in assay [2], -7.45%; in assay [3] it was -5.05%; in assay [4], -17.6%; in assay [5] it was -8.9%; in assay [6], 1.25%.

As to `O=C1CN2CCC1CC2`, the growth inhibition was 10.3% in assay [1]; -47% in assay [2]; -3.25% in assay [3]; 12.6% in assay [4]; -23.2% in assay [5]; 10.8% in assay [6].

For the compound `COC(=O)c1ccccc1NC(C)=O`, the growth inhibition is -13.8% in assay [1]; -9.25% in assay [2]; -8.95% in assay [3]; -38.4% in assay [4]; -8.5% in assay [5]; 2.15% in assay [6].

`O=[N+]([O-])c1ccc(N=Nc2ccc(N(CCCl)CCCl)cc2)cc1`: the growth inhibition in assay [1] is -4.8%; in assay [2], 14.1%; in assay [3] it was -1.25%; in assay [4], -14.9%; in assay [5] it was 5%; in assay [6], 23.5%.

With `N=c1nc(N)n2c(N)nc(=N)n12`, the growth inhibition in assay [1] is 19.9%; in assay [2] it was 12.7%; in assay [3], -1.55%; in assay [4] it was 4.05%; in assay [5], -1.75%; in assay [6], 2.45%.

On to `CC(C)c1cc2c(cc1O)C1(C)CCCC(C)(C)C1=CC2=O` (configuration not stated), for which the growth inhibition in assay [1] was -1.65%; in assay [2] it was -28.9%; in assay [3], -8.15%; in assay [4], -17%; in assay [5], -5.8%; in assay [6] it was -13.1%.

Consider `c1cc(C2N3CCCN2CC3)ccn1` (configuration not stated), for which the growth inhibition was 10% in assay [1]; -27.7% in assay [2]; -34% in assay [3]; -19.9% in assay [4]; -2.35% in assay [5]; -15.2% in assay [6].

`O=C(O)/C=C/c1ccc(S(=O)(=O)F)cc1`: the growth inhibition is 36.4% in assay [1]; -16% in assay [2]; 16.6% in assay [3]; 15.9% in assay [4]; 34% in assay [5]; 20.6% in assay [6].

Consider `CN1CCN(c2cc3nsnc3c3nsnc23)CC1`, for which the growth inhibition was 0.3% in assay [1]; -7.3% in assay [2]; -15.1% in assay [3]; 8.6% in assay [4]; -12.7% in assay [5]; 18.1% in assay [6].

As for `CC1=C2[C@H]3OC(=O)[C@@H](C)[C@@H]3CC[C@@]2(C)C=CC1=O`, the growth inhibition is 20.6% in assay [1]; 5.9% in assay [2]; 1.15% in assay [3]; 15.2% in assay [4]; 2.25% in assay [5]; 12.6% in assay [6].

`Cn1nnnc1NC#N`: the growth inhibition was -9.15% in assay [1]; 4.85% in assay [2]; 1% in assay [3]; 6.7% in assay [4]; 23.4% in assay [5]; -4.25% in assay [6].

For the compound `CC(=O)Nc1ccc(Cl)cc1`, the growth inhibition in assay [1] is -20.4%; in assay [2], -7.15%; in assay [3] it was -18.1%; in assay [4] it was 1.7%; in assay [5], 9.45%; in assay [6], -1.9%.

In the case of `Nc1nc(CC(N)C(=O)O)c[se]1` (configuration not stated), the growth inhibition in assay [1] was 56.8%; in assay [2], 28.4%; in assay [3] it was 21.1%; in assay [4] it was 5.35%; in assay [5] it was 21.3%; in assay [6], 11%.

For `C/C(=N\O)C(CN1CCCCC1)C(c1ccccc1)c1c(O)c2ccccc2oc1=O` (configuration not stated), the growth inhibition in assay [1] is 17.9%; in assay [2] it was 2.05%; in assay [3], 24.6%; in assay [4], 28.6%; in assay [5], 21.4%; in assay [6], 26.9%.

As to `Cc1ccc(O)cc1Cl`, the growth inhibition in assay [1] was -17.8%; in assay [2] it was -39%; in assay [3] it was -20.6%; in assay [4] it was -7.65%; in assay [5], -31.9%; in assay [6], 1.75%.

In the case of `CCP(=S)(CC)P(=S)(CC)CC`, the growth inhibition is -1.35% in assay [1]; -21.4% in assay [2]; -14.6% in assay [3]; -9.2% in assay [4]; -11.8% in assay [5]; 7.45% in assay [6].

Take `O=C(O)c1cccc(Cl)c1`: the growth inhibition in assay [1] was 31.6%; in assay [2], 6%; in assay [3], 19.1%; in assay [4], 10.9%; in assay [5], 25.9%; in assay [6], 8.2%.

For the compound `CP(C)CC[PH+](CC[PH+](C)C)CC[PH+](C)C.[C-]#[O+].[C-]#[O+].[W]`, the growth inhibition is -1.25% in assay [1]; -6.35% in assay [2]; -13.1% in assay [3]; 24.4% in assay [4]; -0.45% in assay [5]; -0.9% in assay [6].

Consider `O=C1OC(C(O)CO)C(O)=C1OC[N+]1(CCCl)CCN(CCCl)CC1` (configuration not stated), for which the growth inhibition was 11.8% in assay [1]; 12.7% in assay [2]; 4.9% in assay [3]; 4.7% in assay [4]; 10.3% in assay [5]; 9.4% in assay [6].

In the case of `[I][Hg][CH]1CCC2CCCC1O2` (configuration not stated), the growth inhibition in assay [1] was 99.7% (active); in assay [2], 99.6% (active); in assay [3], 99.8% (active); in assay [4], 99% (active); in assay [5] it was 98.8% (active); in assay [6], 99.7% (active).

Turning to `C/C=C/C(C)C1(CCC)C(=O)NC(=O)NC1=O` (configuration not stated), the growth inhibition is 0.35% in assay [1]; 2.6% in assay [2]; -3.8% in assay [3]; -37.2% in assay [4]; 8.5% in assay [5]; -3.8% in assay [6].

With `O=C/C=C/c1ccccc1.[Fe+2].[c-]1[c-][c-][cH-][c-]1.[c-]1[c-][c-][cH-][c-]1`, the growth inhibition in assay [1] was 4.65%; in assay [2], -48.2%; in assay [3], 1.65%; in assay [4], 7.85%; in assay [5], 11.4%; in assay [6], 0.4%.

With `CC(CCC#N)([N+](=O)[O-])[N+](=O)[O-]`, the growth inhibition in assay [1] is 17.1%; in assay [2], 12.8%; in assay [3] it was 4.35%; in assay [4], 0.5%; in assay [5] it was 10.3%; in assay [6] it was 12.9%.

With `Cc1cc(S(=O)(=O)F)ccc1O`, the growth inhibition in assay [1] is -3%; in assay [2] it was -6.2%; in assay [3], -16.5%; in assay [4], -42.8%; in assay [5], -2.6%; in assay [6], -1.3%.

Consider `N=Cc1c(O)[nH]c(=O)[nH]c1=O`, for which the growth inhibition in assay [1] was 1.4%; in assay [2] it was 8.75%; in assay [3] it was 3.45%; in assay [4] it was -10.4%; in assay [5], 0.65%; in assay [6], -0.8%.

For `CCOC12CC3C4=CCOC5CC(=O)N6c7ccccc7C1(CCN2C4)C6C53` (configuration not stated), the growth inhibition is 15.8% in assay [1]; -39.2% in assay [2]; -9.45% in assay [3]; 18.9% in assay [4]; 9.05% in assay [5]; -1.2% in assay [6].

Take `CCN(CC)CCc1ccncc1`: the growth inhibition in assay [1] is 12.6%; in assay [2], 10.1%; in assay [3], 6.65%; in assay [4], 30%; in assay [5], -5.05%; in assay [6], 9.65%.

With `CNC(=O)Oc1cccc(N)c1`, the growth inhibition was 5.35% in assay [1]; -1.1% in assay [2]; 5.85% in assay [3]; 7.3% in assay [4]; -22.1% in assay [5]; -0.05% in assay [6].

Take `Clc1ccc(C2CC3CCCCN3O2)cc1` (configuration not stated): the growth inhibition was 13.6% in assay [1]; 3% in assay [2]; 5.9% in assay [3]; -1.1% in assay [4]; 11.6% in assay [5]; 5.45% in assay [6].

For the compound `O=C(O)CCCC(=O)CCCC(=O)O.[Pb]`, the growth inhibition was -20% in assay [1]; -27.3% in assay [2]; -11.7% in assay [3]; -36.1% in assay [4]; 2.05% in assay [5]; -4.1% in assay [6].

Turning to `CC(=O)OC1CCC2(CO)C(CCC3C4CCC(=O)C4(C)CCC32)C1` (configuration not stated), the growth inhibition in assay [1] was 14.1%; in assay [2] it was -4.25%; in assay [3] it was 0.3%; in assay [4], 11.9%; in assay [5], 5.3%; in assay [6] it was 21.8%.

Take `C/C=C1\C[C@@H]2C(OC)Nc3cc(O)c(OC)cc3C(=O)N2C1` (some centres not stated): the growth inhibition in assay [1] was 77.5% (active); in assay [2], 70.7% (active); in assay [3], 84% (active); in assay [4], 56.9%; in assay [5], 81.3% (active); in assay [6], 31.7%.

With `CCOC(=S)S.[Cu+2]`, the growth inhibition in assay [1] was 2.55%; in assay [2], 4.1%; in assay [3], -2.85%; in assay [4] it was -33.6%; in assay [5] it was -36%; in assay [6] it was -17.1%.

`O=C(Nc1c(O)[nH]c(=S)[nH]c1=O)c1ccco1`: the growth inhibition was -24.1% in assay [1]; -4.8% in assay [2]; -10.8% in assay [3]; -4.35% in assay [4]; -13.2% in assay [5]; -16% in assay [6].

Regarding `NCC(O)CSP(=O)(O)O` (configuration not stated), the growth inhibition in assay [1] is -10.9%; in assay [2], -9.85%; in assay [3], -18.9%; in assay [4] it was 24.5%; in assay [5], -3.8%; in assay [6], -0.6%.

The record behind these values is PubChem BioAssay (NCI).
